According to the supplement of paper PMC8728848:
Shown is part of a subset that was picked to be rich in the strongest signals.

How the values were obtained:
Assay in all cases: glycan array binding signal (z-score within array); higher = stronger binding
Conditions in all cases: glycan notation: IUPAC condensed, linker removed
[1] = target: GalNAc(b1-4)Gal(b1-4)Glc
Procedure, shortened: (§1)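 The binding signal is a Z-score computed within each array. Data were drawn from 3228 arrays in the Consortium for Functional Glycomics database, restricted to those with a known protein sequence. Scores were averaged over arrays of the same protein sequence at different concentrations or buffers, and over linkers, and negative values can be taken as non-binding.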

[2] = target: GalNAc(b1-4)GlcNAc
Procedure, shortened: as §1

[3] = target: Glc(a1-4)Glc(a1-4)Glc(a1-4)Glc
Procedure, shortened: as §1

[4] = target: Glc(a1-6)Glc(a1-6)Glc
Procedure, shortened: as §1

[5] = target: Glc(a1-6)Glc(a1-6)Glc(a1-6)Glc
Procedure, shortened: as §1

[6] = target: GlcNAc(b1-3)Gal(b1-4)GlcNAc(b1-3)Gal(b1-4)GlcNAc
Procedure, shortened: as §1

[7] = target: GlcNAc(b1-3)Gal(b1-4)GlcNAc(b1-3)Gal(b1-4)GlcNAc(b1-3)Gal(b1-4)GlcNAc(b1-2)Man(a1-3)[GlcNAc(b1-3)Gal(b1-4)GlcNAc(b1-3)Gal(b1-4)GlcNAc(b1-3)Gal(b1-4)GlcNAc(b1-2)Man(a1-6)]Man(b1-4)GlcNAc(b1-4)GlcNAc
Procedure, shortened: as §1

[8] = target: GlcNAc(b1-3)[GlcNAc(b1-4)][GlcNAc(b1-6)]GlcNAc
Procedure, shortened: as §1

[9] = target: Man(a1-3)[Man(a1-6)]Man
Procedure, shortened: as §1

[10] = target: Man(a1-3)[Man(a1-6)]Man(a1-6)[Man(a1-3)]Man
Procedure, shortened: as §1

[11] = target: Man(a1-3)[Man(a1-6)]Man(b1-4)GlcNAc(b1-4)[Fuc(a1-6)]GlcNAc
Procedure, shortened: as §1

[12] = target: Man(a1-6)Man
Procedure, shortened: as §1

[13] = target: Neu5Ac(a2-3)Gal(b1-3)GlcNAc(b1-2)Man(a1-3)[Neu5Ac(a2-3)Gal(b1-3)GlcNAc(b1-2)Man(a1-6)]Man(b1-4)GlcNAc(b1-4)GlcNAc
Procedure, shortened: as §1

[14] = target: Neu5Ac(a2-3)Gal(b1-4)GlcNAc(b1-2)Man
Procedure, shortened: as §1

[15] = target: Neu5Ac(a2-3)Gal(b1-4)GlcNAc(b1-2)Man(a1-3)[GlcNAc(b1-4)][Neu5Ac(a2-3)Gal(b1-4)GlcNAc(b1-2)Man(a1-6)]Man(b1-4)GlcNAc(b1-4)GlcNAc
Procedure, shortened: as §1

[16] = target: Neu5Ac(a2-3)Gal(b1-4)GlcNAc(b1-2)Man(a1-3)[Neu5Ac(a2-3)Gal(b1-4)GlcNAc(b1-2)Man(a1-6)]Man(b1-4)GlcNAc(b1-4)[Fuc(a1-6)]GlcNAc
Procedure, shortened: as §1

[17] = target: Neu5Ac(a2-3)Gal(b1-4)GlcNAc(b1-3)Gal
Procedure, shortened: as §1

[18] = target: Neu5Ac(a2-3)Gal(b1-4)GlcNAc(b1-3)Gal(b1-4)GlcNAc(b1-3)Gal(b1-4)GlcNAc(b1-2)Man(a1-3)[Neu5Ac(a2-3)Gal(b1-4)GlcNAc(b1-3)Gal(b1-4)GlcNAc(b1-3)Gal(b1-4)GlcNAc(b1-2)Man(a1-6)]GalNAc
Procedure, shortened: as §1

[19] = target: Neu5Ac(a2-3)Gal(b1-4)[Fuc(a1-3)]GlcNAc6S
Procedure, shortened: as §1

[20] = target: Neu5Ac(a2-3)[GalNAc(b1-4)]Gal(b1-4)Glc
Procedure, shortened: as §1

[21] = target: Neu5Ac(a2-6)Gal(b1-4)GlcNAc(b1-2)Man(a1-6)[GlcNAc(b1-2)Man(a1-3)]Man(b1-4)GlcNAc(b1-4)GlcNAc
Procedure, shortened: as §1

[22] = target: Neu5Ac(a2-6)Gal(b1-4)GlcNAc(b1-3)Gal(b1-4)GlcNAc(b1-3)Gal(b1-4)GlcNAc(b1-2)Man(a1-3)[Neu5Ac(a2-6)Gal(b1-4)GlcNAc(b1-3)Gal(b1-4)GlcNAc(b1-3)Gal(b1-4)GlcNAc(b1-2)Man(a1-6)]GalNAc
Procedure, shortened: as §1

[23] = target: Neu5Ac(a2-6)Gal(b1-4)GlcNAc(b1-3)Gal(b1-4)GlcNAc(b1-6)[Gal(b1-3)]GalNAc
Procedure, shortened: as §1

[24] = target: Neu5Ac(a2-6)Gal(b1-4)GlcNAc(b1-3)[Neu5Ac(a2-6)Gal(b1-4)GlcNAc(b1-6)]GalNAc
Procedure, shortened: as §1

[25] = target: Neu5Gc(a2-8)Neu5Gc(a2-3)Gal(b1-4)GlcNAc(b1-3)Gal(b1-4)GlcNAc
Procedure, shortened: as §1

[26] = target: Neu5Gc(a2-8)Neu5Gc(a2-6)Gal(b1-4)GlcNAc
Procedure, shortened: as §1

B1: Clone730PsrP (Streptococcus pneumoniae) (protein)
chain: MDHHHHHHHHHHASENLYFQGAMVVGSQTAAATEATAKKVEEDRKKPASDYVASVTNVNLQSYAKRRKRSVDSIEQLLASIKNAAVFSGNTIVNGAPAINASLNIAKSETKVYTGEGVDSVYRVPIYYKLKVTNDGSKLTFTYTVTYVNPKTNDLGNISSMRPGYSIYNSGTSTQTMLTLGSDLGKPSGVKNYITDKNGRQVLSYNTSTMTTQGSGYTWGNGAQMNGFFAKKGYGLTSSWTVPITGTDTSFTFTPYAARTDRIGINYFNGGGKVVESSTT
- glycan array binding signal (z-score) [1]: 1.39
- glycan array binding signal (z-score) [2]: 0.829
- glycan array binding signal (z-score) [3]: 2.03
- glycan array binding signal (z-score) [4]: -0.273
- glycan array binding signal (z-score) [5]: 2.73
- glycan array binding signal (z-score) [6]: -0.488
- glycan array binding signal (z-score) [7]: -0.481
- glycan array binding signal (z-score) [8]: -0.013
- glycan array binding signal (z-score) [9]: 0.888
- glycan array binding signal (z-score) [10]: 2.14
- glycan array binding signal (z-score) [11]: -0.591
- glycan array binding signal (z-score) [12]: 3.24
- glycan array binding signal (z-score) [13]: 0.657
- glycan array binding signal (z-score) [14]: 1.83
- glycan array binding signal (z-score) [15]: -0.507
- glycan array binding signal (z-score) [16]: -0.658
- glycan array binding signal (z-score) [17]: -0.586
- glycan array binding signal (z-score) [18]: 1.38
- glycan array binding signal (z-score) [19]: 1.98
- glycan array binding signal (z-score) [20]: -0.647
- glycan array binding signal (z-score) [21]: -0.372
- glycan array binding signal (z-score) [22]: 0.355
- glycan array binding signal (z-score) [23]: -0.382
- glycan array binding signal (z-score) [24]: -0.567
- glycan array binding signal (z-score) [25]: -0.565
- glycan array binding signal (z-score) [26]: -0.41
